Experimental data as given in PubChem BioAssay.
Results with a measured potency or affinity are listed apart.

Molecular target: Short transient receptor potential channel 4 (Mus musculus) (UniProt Q9QUQ5)
Test: potentiation of DAMGO-evoked TRPC4 calcium signal – cell-based, HEK293 TRPC4/mu-opioid, Fluo-4 calcium, EC20 DAMGO, dose response (AID 434941;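 active = earlier screen potentiator hit that boosts the TRPC4 ion channel at some dose, with a dose response; inactive = no potentiation, no dose response, or not a prior hit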;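 also: calcium entry triggered by an EC20 dose of DAMGO at the co-expressed mu-opioid receptor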)
Conditions: HEK293 TRPC4/mu-opioid cells, Fluo-4 calcium fluorescence; series mostly up to 20 µM; potentiation ratio: at the top concentration

Short transient receptor potential channel 4 (Mus musculus), sequence (Q9QUQ5 whole entry, looked up): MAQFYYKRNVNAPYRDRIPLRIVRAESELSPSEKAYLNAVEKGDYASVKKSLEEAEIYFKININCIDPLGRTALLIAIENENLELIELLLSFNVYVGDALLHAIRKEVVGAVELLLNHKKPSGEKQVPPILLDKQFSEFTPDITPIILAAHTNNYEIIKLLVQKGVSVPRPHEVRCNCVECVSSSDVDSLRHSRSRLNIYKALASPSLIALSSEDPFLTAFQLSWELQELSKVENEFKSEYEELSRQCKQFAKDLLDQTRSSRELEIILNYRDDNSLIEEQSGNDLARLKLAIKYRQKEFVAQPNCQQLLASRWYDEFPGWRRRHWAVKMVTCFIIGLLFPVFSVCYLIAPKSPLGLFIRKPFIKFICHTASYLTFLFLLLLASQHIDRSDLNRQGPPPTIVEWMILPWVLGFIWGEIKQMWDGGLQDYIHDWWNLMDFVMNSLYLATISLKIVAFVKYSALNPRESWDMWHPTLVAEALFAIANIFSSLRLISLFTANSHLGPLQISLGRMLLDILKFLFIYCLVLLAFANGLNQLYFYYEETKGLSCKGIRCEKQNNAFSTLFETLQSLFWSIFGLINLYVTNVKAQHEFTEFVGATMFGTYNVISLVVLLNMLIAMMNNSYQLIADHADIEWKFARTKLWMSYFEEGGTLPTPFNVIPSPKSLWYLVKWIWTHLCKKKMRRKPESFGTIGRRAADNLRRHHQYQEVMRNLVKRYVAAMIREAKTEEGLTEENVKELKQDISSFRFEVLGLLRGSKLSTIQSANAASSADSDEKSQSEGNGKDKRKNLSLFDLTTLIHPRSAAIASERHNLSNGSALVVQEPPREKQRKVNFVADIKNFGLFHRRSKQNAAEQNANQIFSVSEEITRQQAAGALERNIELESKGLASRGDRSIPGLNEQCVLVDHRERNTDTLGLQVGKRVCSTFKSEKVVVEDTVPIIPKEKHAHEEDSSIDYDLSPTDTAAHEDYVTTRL

Potentiation ratio, inactive:
COc1ccc(-n2nc(C(=O)NCC(=O)NCCCN3CC(C)CC(C)C3)c3ccccc3c2=O)cc1Cl (configuration not stated) 4.32, CCC(=O)NC(C)C(c1cccs1)N1CCN(c2ccccc2)CC1 (configuration not stated) -17.6, Cc1sc2ncnc(NCC(c3ccccc3)N(C)C)c2c1C (configuration not stated) -24.1, S=C(NCCc1ccccn1)NC1CCCCC1 -29.9, CCN1CCN(c2ccc(S(=O)(=O)N3CCOCC3)cc2NC(=O)c2ccccc2OC(F)F)CC1 -16.5, COc1ccc(C)c(NC(=O)NCCc2cnc[nH]2)c1 -16.7, Cc1onc(-c2ccccc2)c1C(=O)NNC(=S)NC(=O)c1ccc2c(c1)OCO2 -31.1, O=C1NCN(c2ccccc2)C12CCN(CCCC(c1ccc(F)cc1)c1ccc(F)cc1)CC2 -36.7, COc1c(C)cc(C(=O)C2CCCN(Cc3cccc4nccnc34)C2)cc1C (configuration not stated) -12.1, O=C(NC1CCN(Cc2ccccc2)CC1)C12CC3CC(CC(C3)C1)C2 -14.1

Molecular target: Short transient receptor potential channel 4 (Mus musculus) (UniProt Q9QUQ5)
Test: block of DAMGO-driven TRPC4 calcium entry – cell-based, HEK293 TRPC4/mu-opioid, Fluo-4 calcium, dose response (AID 434942)
Conditions: HEK293 TRPC4/mu-opioid cells, DAMGO-evoked Fluo-4 calcium ratio; series mostly up to 20 µM; ratio response (lower = inhibition): at the top concentration

Ratio response (lower = inhibition), inactive:
COc1ccc(-n2nc(C(=O)NCC(=O)NCCCN3CC(C)CC(C)C3)c3ccccc3c2=O)cc1Cl (configuration not stated) 76.2, Cc1cc(OCC(=O)N(C(C)C)C(C)C)cc(C)c1Br 73.4, CCCCCCn1c(N2CCN(c3ccccc3)CC2)nc2c1c(=O)n(C)c(=O)n2C 35.9, CCC(=O)NC(C)C(c1cccs1)N1CCN(c2ccccc2)CC1 (configuration not stated) -4.35, Cc1ccc(-c2nnc(N3CCC(C)CC3)c3ccccc23)cc1C 19.2, Cc1cc(C(C)(C)C)c(O)c(C)c1CC1=NCCN1 154, Cc1sc2ncnc(NCC(c3ccccc3)N(C)C)c2c1C (configuration not stated) -5.79, O=C(NCc1ccccc1)C1=C[C@H](c2ccc(Br)cc2)C[C@H](OCc2ccc(CO)cc2)O1 112, O=C(Nc1ccccc1)C1=C[C@H](C2CCCCC2)C[C@H](OCc2ccc(CO)cc2)O1 44.9, Cc1ccc(S(=O)(=O)N2CCC(N3CCN(C)CC3)CC2)cc1Cl 93.7, Cc1cc(OCC(=O)NC2CCCCC2)ccc1Cl 128, O=[N+]([O-])c1ccc(/C=N/Nc2nc(N3CCCCC3)nc(N3CCCCC3)n2)o1 116, Cc1cccc(/C=N/NC(=O)c2cccc(Cl)c2)n1 97.5, S=C(NCCc1ccccn1)NC1CCCCC1 46.2, Cc1cccc(Cc2c(C)nc3c(C(=O)NCc4ccco4)cnn3c2C)c1 54.3, Cc1ccc(Cn2c(=N)c(C(=O)NC3CCCC3)cc3c(=O)n4ccccc4nc32)cc1 108, COC(=O)[C@@]12CCCCN1[C@H](c1ccc(-c3cccc(Cl)c3)c(OC)c1)[C@H]1C(=O)N(C)C(=O)[C@H]12 109, CC1=C(C(=O)NCc2ccccc2)C(c2cc(Br)cc(Br)c2OC(C)C)NC(=O)N1 (configuration not stated) 10.5, CC1Cc2ccccc2N1C(=O)CSc1nc2c(c(=O)n(C)c(=O)n2C)n1Cc1ccc(F)cc1 (configuration not stated) 67.2, CCN1CCN(c2ccc(S(=O)(=O)N3CCOCC3)cc2NC(=O)c2ccccc2OC(F)F)CC1 31.7, O=C1C(Cl)=C(Nc2cccc(O)c2)C(=O)N1Cc1ccccc1 37.9, O=C(NCc1ccccc1)C1=C[C@H](c2ccc(C(F)(F)F)cc2)C[C@H](OCc2ccc(CO)cc2)O1 71.5, COc1ccc(C)c(NC(=O)NCCc2cnc[nH]2)c1 -0.44, CN(C)CCNc1ccc(Cl)cc1[N+](=O)[O-] 114, CCn1c(O)c(N=NC(=O)c2cccc(S(=O)(=O)N3CCCCC3)c2)c2ccccc21 28.9, Cc1onc(-c2ccccc2)c1C(=O)NNC(=S)NC(=O)c1ccc2c(c1)OCO2 -0.45, COc1ccc(Cl)cc1C(=O)NCCN(C)C 119, O=C1NCN(c2ccccc2)C12CCN(CCCC(c1ccc(F)cc1)c1ccc(F)cc1)CC2 -8.99, Cc1ccc(/C=N/NC(=O)NC2CCCCC2)o1 119, O=C(Nc1cccc(Cl)c1)c1cnn2cccnc12 172, COc1c(C)cc(C(=O)C2CCCN(Cc3cccc4nccnc34)C2)cc1C (configuration not stated) -9.46, O=C(c1cccc([N+](=O)[O-])c1)N1CCCC(C(=O)N2CCCCCC2)C1 (configuration not stated) 50.1, CCOc1ccc(-n2c(SCC(=O)O)nc3sc4c(c3c2=O)CCCC4)cc1 108, Cc1cc(-c2ccc(C)c(S(=O)(=O)N3CCN(C(=O)c4ccco4)CC3)c2)on1 127, O=C(NC1CCN(Cc2ccccc2)CC1)C12CC3CC(CC(C3)C1)C2 17.4, Cc1cccc(/C=N/NC(=O)c2cc(Br)ccc2O)n1 125, C1CCN(c2nc(N3CCCC3)nc(N3CCNCC3)n2)C1 133
